# Screening results: PubChem BioAssay, National Center for Advancing Translational Sciences (NCATS)
# KDM5B inh: Primary screen for KDM5B Histone Demethylases FDH-coupled qHTS. Potency, µM (titrated, usually from 57.7 µM), hits mostly inhibitors. Lysine-specific demethylase 5B (Homo sapiens), Q9UGL1. actives 2.6% (n = 220,000). KDM5B demethylase, FDH-coupled NADH fluorescence (FDH is formaldehyde dehydrogenase); active = well fitted inhibition curve with a large enough effect; note: 0% is about no effect; nearly all actives have a fitted effect of over 70% in size
# Target sequence (Q9UGL1 whole entry, looked up): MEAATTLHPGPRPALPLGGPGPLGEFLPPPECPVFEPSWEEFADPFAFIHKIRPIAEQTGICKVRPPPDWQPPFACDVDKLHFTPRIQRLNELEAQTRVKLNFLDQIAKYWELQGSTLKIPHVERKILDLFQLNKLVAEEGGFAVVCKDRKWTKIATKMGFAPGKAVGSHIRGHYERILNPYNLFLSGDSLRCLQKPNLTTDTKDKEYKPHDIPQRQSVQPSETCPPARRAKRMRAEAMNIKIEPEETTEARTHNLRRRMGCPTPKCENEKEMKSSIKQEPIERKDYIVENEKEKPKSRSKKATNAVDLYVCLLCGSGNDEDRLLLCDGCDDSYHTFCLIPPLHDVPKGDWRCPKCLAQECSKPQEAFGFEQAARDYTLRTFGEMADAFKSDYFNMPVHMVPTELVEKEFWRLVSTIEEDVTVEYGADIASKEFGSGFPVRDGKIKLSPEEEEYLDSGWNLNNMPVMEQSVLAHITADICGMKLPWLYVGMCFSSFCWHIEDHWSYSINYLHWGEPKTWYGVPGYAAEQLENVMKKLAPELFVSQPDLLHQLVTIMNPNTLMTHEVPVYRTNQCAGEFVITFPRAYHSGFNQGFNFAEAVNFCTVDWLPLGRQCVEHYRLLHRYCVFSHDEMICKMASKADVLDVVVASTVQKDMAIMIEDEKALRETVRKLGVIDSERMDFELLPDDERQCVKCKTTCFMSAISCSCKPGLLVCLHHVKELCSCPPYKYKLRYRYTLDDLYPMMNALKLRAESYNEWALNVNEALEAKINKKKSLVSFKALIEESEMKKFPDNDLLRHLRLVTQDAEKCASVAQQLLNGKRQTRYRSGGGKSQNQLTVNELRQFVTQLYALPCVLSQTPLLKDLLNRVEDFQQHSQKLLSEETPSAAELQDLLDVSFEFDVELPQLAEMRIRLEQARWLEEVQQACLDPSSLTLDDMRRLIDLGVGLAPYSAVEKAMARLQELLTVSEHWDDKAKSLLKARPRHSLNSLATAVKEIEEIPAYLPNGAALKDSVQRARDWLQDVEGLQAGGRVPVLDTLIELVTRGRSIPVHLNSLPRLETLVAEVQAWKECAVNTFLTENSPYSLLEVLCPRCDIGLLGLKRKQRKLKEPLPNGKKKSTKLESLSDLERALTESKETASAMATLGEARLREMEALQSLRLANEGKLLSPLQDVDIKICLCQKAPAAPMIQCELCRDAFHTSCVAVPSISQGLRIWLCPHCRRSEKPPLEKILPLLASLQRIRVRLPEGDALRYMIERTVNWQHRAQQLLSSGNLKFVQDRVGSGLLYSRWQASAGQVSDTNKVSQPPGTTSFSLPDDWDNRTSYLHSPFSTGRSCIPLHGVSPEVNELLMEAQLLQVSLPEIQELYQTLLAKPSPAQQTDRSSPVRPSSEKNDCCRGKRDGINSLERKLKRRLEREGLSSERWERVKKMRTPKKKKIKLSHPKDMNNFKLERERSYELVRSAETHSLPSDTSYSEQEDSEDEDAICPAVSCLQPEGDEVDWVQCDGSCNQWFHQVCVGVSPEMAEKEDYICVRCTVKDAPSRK
#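 qHTS format, multiple compound concentrations. Buffer 50 mM HEPES pH 7.5/0.01% Tween-20; 200 nM KDM5BΔAP final; 10 min compound preincubation; substrate-mix levels 12.5 µM peptide, 25 µM α-KG, 0.25 mM NAD⁺; 30 min RT; ΔRFU.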
# Starred values were filed as active, the others as inactive; i = inactive. The sample as a whole holds a higher share of hits than the screen did. Potency is the fitted concentration of half-maximal effect.
SMILES,KDM5B inh
CCn1c(CO)nnc1C1CC(NC(=O)c2[nH]c3ccc(OC)cc3c2C)C1 (configuration not stated),28µM*
FC(F)(F)c1cccc(-c2cc(-c3ccncc3)c3cncn3c2)c1,i
c1cc2cc(Nc3cnc4ccc(N5CCOCC5)nn34)ccc2[nH]1,i
Cc1ccc(CNC(=O)c2ccc(-c3ccc(N4CCCCC4)nc3)cc2)o1,20µM*
Cc1ccc(-c2ccc3ccccc3n2)c(C)c1,i
CSc1ncc(C(=O)NCc2ccc(F)cc2)c(-c2ccccc2)n1,i
CCOc1cc(C2C(C(=O)OC)=C(C)NC3=C2C(=O)c2ccccc23)ccc1OCC#N (configuration not stated),i
COc1ccc(NC(=O)c2cc(-c3ccc4c(c3)OCO4)on2)cc1OC,i
Cc1cc(C(=O)N2CCCC(c3nc(C4CCOCC4)no3)C2)nn1C (configuration not stated),i
Cc1ccccc1-c1cc(C(=O)NCCC(N)=O)c2c(c1)N(C)CCO2,32µM*
O=C1COc2ccc(-c3ccccc3)nc2CN1,i
CC(C)C(=O)N1CCC(N2CC3CC(C2)[C@H]2CCCC(=O)N2C3)CC1 (some centres not stated),i
Cn1ncc(N2CCOC(CCNC(=O)c3cccnn3)C2)cc1=O (configuration not stated),i
CCc1ccc(C2C(C(=O)OC(C)C)=C(C)N=C3SCCC(=O)N32)cc1 (configuration not stated),i
COc1ccccc1/C=C/C=C1\Oc2cc(OS(=O)(=O)c3ccccc3)ccc2C1=O,i
O=C(/C=C/c1ccccc1F)N1CCN(c2ccccn2)CC1,i
O=C(Cc1cccnc1)N1CCc2c(nc3cc(-c4ccccc4)[nH]n3c2=O)C1,28µM*
COc1ccc(-n2nc(C3CCN(Cc4ccc(C)cc4)CC3)[nH]c2=O)cc1,i
O=C(NCCc1cccnc1)C1CCCN(C2CCOCC2)C1 (configuration not stated),i
Fc1ccccc1-c1cc2c(cn1)CN(Cc1cccnc1)CCN2,32µM*
O=C(NCCO)C1CC(=O)N(c2n[nH]c3ccccc23)C1 (configuration not stated),i
O=C(NCc1nnc2ccc(-c3ccccc3)nn12)c1ccc[nH]1,i
Cc1ccc(C2=NC3(CCN(C(=O)CSc4ccccc4)CC3)ON2)cc1,i
O=C(NCc1cccnc1N1CCOCC1)c1cnn(-c2ccc(F)cc2)c1-n1cccc1,i
Cc1ccc2nc(C3CCN(Cc4ccccc4)CC3)[nH]c(=O)c2c1,i
SMILES,KDM5B inh
COc1ccc(-c2cc(C[C@@H]3CC[C@H](O)[C@@H](CNC4CCOCC4)O3)no2)cc1,i
CS(=O)(=O)N1CCN(C(C(=O)O)c2c[nH]c3ccccc23)CC1 (configuration not stated),i
COc1ccc(N2C(=O)C3(CCCCC3)C2C(=O)NCCCN2CCCC2)cc1 (configuration not stated),i
C#CCN(C)C(=O)C[C@@H]1c2nc(NC(=O)CCCCC)sc2C[C@@H]2[C@](C)(CO)[C@H](O)CC[C@]21C,i
CCc1ccc(OCC(=O)Nc2cc3c(cc2S(=O)(=O)c2ccc(C)cc2)n(C)c(=O)n3C)cc1,i
CCc1noc(-c2cccn3c(CNC(=O)Cc4cccc(F)c4)nnc23)n1,25µM*
OCC(O)CNc1nccc(C2(c3ccccc3Cl)CCNCC2)n1 (configuration not stated),i
Cc1ccc(OC(C)C(=O)Nc2cc(-c3ccc(F)c(F)c3)no2)cc1C (configuration not stated),i
COc1ccc(OC)c(C(=O)CSc2ccc(Cl)cc2)c1,i
CC(C)N1CC[C@@H]2[C@H]1C(=O)NC[C@H](CCC(=O)N1CCN(c3ccccc3)CC1)N2C,i
COc1cccc(CC(=O)NCc2nnc3cc(-c4nc(C(C)C)no4)ccn23)c1,28µM*
Cc1ccc(OCCn2c(CNC(=O)c3ccco3)nc3ccccc32)cc1,i
Cc1ncoc1C(=O)NC1CCc2nnc(C3CC3)n2CC1 (configuration not stated),i
CCOc1cccc(-c2nc(C(=O)NCc3ccc4c(c3)OCO4)cs2)c1,25µM*
CNC(=O)c1cc(Br)cn2ccnc12,35µM*
Cc1ccc(C(=O)N2CCCn3cc(-c4ccccc4F)nc32)cn1,i
CN(C)C[C@@H]1CN(c2ncccn2)C[C@H]1NC(=O)c1ccccc1Cl,22µM*
CCOc1ccc(CN(CCOC)Cc2cc(=O)n3ccc(C)cc3n2)cc1,i
Cc1oc(-c2ccccc2)nc1C(=O)NCc1ccccc1,i
C=Cc1ccc(CN2C(=O)N(c3cc(OC)cc(OC)c3)S(=O)(=O)c3ccccc32)cc1,i
Cc1ccc(S(=O)(=O)OCCCCOS(=O)(=O)c2ccc(C)cc2)cc1,i
CCOC(=O)c1cc(NC(=O)c2cccc(-c3cc4ccccc4oc3=O)c2)ccc1N1CCOCC1,i
O=C(NCc1cccs1)c1ccc(CN2C(=O)NC3(CCOCC3)C2=O)cc1,i
c1cc2nncn2nc1NC1CCCC1,i
O=c1ccc2cc(S(=O)(=O)NC34CC5CC(CC(C5)C3)C4)ccc2o1,i
SMILES,KDM5B inh
O=S(=O)(NCc1nnnn1-c1ccccc1)c1ccc(Cl)cc1,i
O=C(Nc1cccc(C(F)(F)F)c1)c1nc2c(o1)CCN(Cc1nccs1)CC2,i
CCCCCCC(=O)Nc1ccc(C)cc1C,i
Cc1ccc(CN2CC[C@H](c3nnc(-c4cccnc4)o3)C2)cc1,i
O=C(NCc1cccnc1)c1ccc2c(c1)n(Cc1ccccc1)c(=O)c1ccnn12,28µM*
O=C(Nc1ccc(Cl)c(C(F)(F)F)c1)c1ccc(F)cc1F,i
CC(C)NC(=O)CCc1cc2n(n1)CCN(C(=O)CN1CC(=O)NC1=O)C2,i
CNc1nc(-c2c(C(=O)OC)c(C)n(C3CC3)c2C)cs1,i
O=C(NC1CCCCC1)N[C@H]1CCN2C(=O)c3ccccc3NC(=O)[C@H]12,i
O=C(Nc1ccc2c(c1)OCCO2)c1cc2cc(Br)ccc2[nH]1,i
COc1cccc(NC(=O)c2cnc3c(c2)N(C(=O)Cc2ccccc2OC)CCC3)c1,i
COCc1nnc(NC(=O)Cn2ccc3ccc(Br)cc32)s1,i
CC(C)c1ccc(NC(=O)CN2C(=O)NC(c3ccccc3Cl)C3=C2COC3=O)cc1 (configuration not stated),i
Cc1ccc(-c2nc(C(=O)N3CCN(C(C#N)c4ccc(F)cc4)CC3)cs2)cc1 (configuration not stated),i
CC(=O)N[C@H](CC(C)C)c1nc(-c2ccc(C)nn2)no1,i
Cc1ccc(C(=O)NC(NC(=O)c2ccc(Cl)cc2)C(Cl)Cl)cc1 (configuration not stated),i
N#Cc1ccc(C(=O)N2CCC(C(=O)N3CCc4ccccc4C3)CC2)cc1,i
